Measurements reported in the supplement of paper PMC8728848.
The sample as a whole holds a higher share of the strongest signals than the screen did.

Experiments:
Assay in all cases: glycan array binding signal (z-score within array); higher = stronger binding
Conditions in all cases: glycan notation: IUPAC condensed, linker removed
[1] = biological target: Fuc(a1-2)Gal(b1-3)GalNAc(a1-3)[Fuc(a1-2)]Gal(b1-4)Glc
How it was run: (§1)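 The binding signal is a Z-score computed within each array and averaged over linkers. Arrays of the same protein sequence at different concentrations or buffers were also averaged together. Data originate from 3228 arrays in the Consortium for Functional Glycomics database, kept only where the protein sequence was available.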

[2] = biological target: Fuc(a1-2)Gal(b1-3)GalNAc(b1-3)Gal
How it was run: as §1

[3] = biological target: Fuc(a1-2)Gal(b1-4)GlcNAc
How it was run: as §1

[4] = biological target: Fuc(a1-2)Gal(b1-4)GlcNAc(b1-6)GalNAc
How it was run: as §1

[5] = biological target: Fuc(a1-2)[Gal(a1-3)]Gal(b1-3)GlcNAc(b1-3)GalNAc
How it was run: as §1

[6] = biological target: Fuc(a1-2)[GalNAc(a1-3)]Gal(b1-4)Glc
How it was run: as §1

[7] = biological target: Fuc(a1-2)[GalNAc(b1-3)]Gal
How it was run: as §1

[8] = biological target: Fuc(a1-3)[Gal(b1-4)]GlcNAc(b1-2)Man(a1-3)[Fuc(a1-3)[Gal(b1-4)]GlcNAc(b1-2)Man(a1-6)]Man(b1-4)GlcNAc(b1-4)GlcNAc
How it was run: as §1

[9] = biological target: Gal(a1-3)Gal(b1-3)GlcNAc(b1-3)GalNAc
How it was run: as §1

[10] = biological target: Gal(b1-3)GlcNAc(a1-6)Gal(b1-4)GlcNAc
How it was run: as §1

[11] = biological target: Gal(b1-3)GlcNAc(b1-3)Gal(b1-4)Glc
How it was run: as §1

[12] = biological target: Gal(b1-3)GlcNAc(b1-3)Gal(b1-4)GlcNAc(b1-6)[Gal(b1-3)GlcNAc(b1-3)]Gal(b1-4)Glc
How it was run: as §1

[13] = biological target: Gal(b1-3)GlcNAc(b1-6)[Gal(b1-3)]GalNAc
How it was run: as §1

[14] = biological target: Gal(b1-3)[GlcNAc(b1-6)]GalNAc
How it was run: as §1

[15] = biological target: Gal(b1-4)GlcNAc(b1-2)[Gal(b1-4)GlcNAc(b1-4)]Man(a1-3)[GlcNAc(b1-4)][Gal(b1-4)GlcNAc(b1-2)[Gal(b1-4)GlcNAc(b1-6)]Man(a1-6)]Man(b1-4)GlcNAc(b1-4)GlcNAc
How it was run: as §1

[16] = biological target: Gal(b1-4)GlcNAc(b1-2)[Gal(b1-4)GlcNAc(b1-6)]Man(a1-6)[Gal(b1-4)GlcNAc(b1-2)Man(a1-3)]Man(b1-4)GlcNAc(b1-4)[Fuc(a1-6)]GlcNAc
How it was run: as §1

[17] = biological target: Gal(b1-4)GlcNAc(b1-3)Gal(b1-3)GlcNAc
How it was run: as §1

[18] = biological target: Gal(b1-4)GlcNAc(b1-3)Gal(b1-4)Glc
How it was run: as §1

[19] = biological target: Gal(b1-4)GlcNAc(b1-3)Gal(b1-4)GlcNAc(b1-2)Man(a1-3)[Gal(b1-4)GlcNAc(b1-3)Gal(b1-4)GlcNAc(b1-2)Man(a1-6)]Man(b1-4)GlcNAc(b1-4)[Fuc(a1-6)]GlcNAc
How it was run: as §1

[20] = biological target: Gal(b1-4)GlcNAc(b1-3)Gal(b1-4)GlcNAc(b1-3)Gal(b1-4)GlcNAc(b1-2)Man(a1-3)[Gal(b1-4)GlcNAc(b1-3)Gal(b1-4)GlcNAc(b1-3)Gal(b1-4)GlcNAc(b1-2)Man(a1-6)]Man(b1-4)GlcNAc(b1-4)[Fuc(a1-6)]GlcNAc
How it was run: as §1

[21] = biological target: Gal(b1-4)GlcNAc(b1-3)Gal(b1-4)GlcNAc(b1-3)Gal(b1-4)GlcNAc(b1-3)Gal(b1-4)GlcNAc(b1-2)Man(a1-3)[Gal(b1-4)GlcNAc(b1-3)Gal(b1-4)GlcNAc(b1-3)Gal(b1-4)GlcNAc(b1-3)Gal(b1-4)GlcNAc(b1-2)Man(a1-6)]Man(b1-4)GlcNAc(b1-4)[Fuc(a1-6)]GlcNAc
How it was run: as §1

[22] = biological target: Gal(b1-4)GlcNAc(b1-3)Gal(b1-4)GlcNAc(b1-3)Gal(b1-4)GlcNAc(b1-3)Gal(b1-4)GlcNAc(b1-3)Gal(b1-4)GlcNAc(b1-2)Man(a1-3)[Gal(b1-4)GlcNAc(b1-3)Gal(b1-4)GlcNAc(b1-3)Gal(b1-4)GlcNAc(b1-3)Gal(b1-4)GlcNAc(b1-3)Gal(b1-4)GlcNAc(b1-2)Man(a1-6)]Man(b1-4)GlcNAc(b1-4)[Fuc(a1-6)]GlcNAc
How it was run: as §1

[23] = biological target: Gal(b1-4)GlcNAc(b1-3)Gal(b1-4)GlcNAc(b1-3)Gal(b1-4)GlcNAc(b1-3)Gal(b1-4)GlcNAc(b1-3)Gal(b1-4)GlcNAc(b1-3)Gal(b1-4)GlcNAc(b1-2)Man(a1-3)[Gal(b1-4)GlcNAc(b1-3)Gal(b1-4)GlcNAc(b1-3)Gal(b1-4)GlcNAc(b1-3)Gal(b1-4)GlcNAc(b1-3)Gal(b1-4)GlcNAc(b1-3)Gal(b1-4)GlcNAc(b1-2)Man(a1-6)]Man(b1-4)GlcNAc(b1-4)GlcNAc
How it was run: as §1

[24] = biological target: Gal(b1-4)GlcNAc(b1-3)Gal(b1-4)GlcNAc(b1-3)[Gal(b1-4)GlcNAc(b1-3)Gal(b1-4)GlcNAc(b1-6)]GalNAc
How it was run: as §1

[25] = biological target: Gal3S(b1-4)GlcNAc6S
How it was run: as §1

[26] = biological target: GalNAc(b1-4)GlcNAc(b1-2)Man
How it was run: as §1

B1: LCA (Lens culinaris), P02870 (protein)
chain: MASLQTQMISFYLIFLSILLTTIFFFKVNSTETTSFSITKFSPDQKNLIFQGDGYTTKGKLTLTKAVKSTVGRALYSTPIHIWDRDTGNVANFVTSFTFVIDAPSSYNVADEFTFFIAPVDTKPQTGGGYLGVFNSKEYDKTSQTVAVEFDTFYNAAWDPSNKERHIGIDVNSIKSVNTKSWNLQNGERANVVIAFNAATNVLTVTLTYPNSLEEENVTSYTLNEVVPLKDVVPEWVRIGFSATTGAEFAAHEVHSWSFHSELGGTSSSKQAADA
Q: With B1 as the binder, how does the “glycan array binding signal (z-score)” value [1] read?
A: -0.201

Q: What about the “glycan array binding signal (z-score)” value [2] of the same binder?
A: -0.218

Q: What about the “glycan array binding signal (z-score)” value [3] of the same binder?
A: -0.217

Q: What about the “glycan array binding signal (z-score)” value [4] of the same binder?
A: -0.218

Q: And the “glycan array binding signal (z-score)” value [5]?
A: -0.238

Q: What about the “glycan array binding signal (z-score)” value [6] of the same binder?
A: -0.232

Q: And the “glycan array binding signal (z-score)” value [7]?
A: -0.257

Q: What about the “glycan array binding signal (z-score)” value [8] of the same binder?
A: -0.237

Q: What about the “glycan array binding signal (z-score)” value [9] of the same binder?
A: -0.227

Q: What about the “glycan array binding signal (z-score)” value [10] of the same binder?
A: -0.211

Q: And the “glycan array binding signal (z-score)” value [11]?
A: -0.231

Q: And the “glycan array binding signal (z-score)” value [12]?
A: -0.238

Q: What about the “glycan array binding signal (z-score)” value [13] of the same binder?
A: -0.231

Q: What about the “glycan array binding signal (z-score)” value [14] of the same binder?
A: -0.238

Q: And the “glycan array binding signal (z-score)” value [15]?
A: -0.235

Q: What about the “glycan array binding signal (z-score)” value [16] of the same binder?
A: 4.72

Q: And the “glycan array binding signal (z-score)” value [17]?
A: -0.225

Q: And the “glycan array binding signal (z-score)” value [18]?
A: -0.205

Q: What about the “glycan array binding signal (z-score)” value [19] of the same binder?
A: 4.42

Q: And the “glycan array binding signal (z-score)” value [20]?
A: 4.2

Q: What about the “glycan array binding signal (z-score)” value [21] of the same binder?
A: 3.87

Q: What about the “glycan array binding signal (z-score)” value [22] of the same binder?
A: 3.85

Q: And the “glycan array binding signal (z-score)” value [23]?
A: -0.192

Q: And the “glycan array binding signal (z-score)” value [24]?
A: 0.058

Q: And the “glycan array binding signal (z-score)” value [25]?
A: -0.227

Q: And the “glycan array binding signal (z-score)” value [26]?
A: -0.199
